The values that follow come from PubChem BioAssay (NCI).

SMILES strings stand for the structures. About 83,000 compounds went through this panel and 20% of them were active in at least one assay; those are over-represented in the sample as a whole.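 Results are percent growth after 48 hours of single-concentration exposure. 100 means growth as in untreated cells, lower positive values show inhibition; negative values down to -100 show cell death.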 Activity calls are given as the source filed them. Rule for the calls: active = growth percent below 10; inactive = the rest.

The test system of the assay is HL-60(TB) leukemia. Kind of assay: NCI-60 one-dose screen, 48 h (100 = growth as untreated, 0 = no growth, -100 = all killed). The settings on record: 10 µM unless noted.
For `COCCn1cc(-c2csc(-c3cn(C)c4ccc(F)cc34)n2)c2cccnc21`, the growth was 84.7% (inactive).

Regarding `Cc1cc(O)c(C2=NN(c3ccc(S(N)(=O)=O)cc3)C(c3ccccc3O)C2)cc1Cl` (stereo not drawn), the growth was -35.4% (active). The same measure for `Cn1c(I)c(C#CCO[Si](C)(C)C(C)(C)C)c(=O)[nH]c1=O`: -41.2% (active); for `O=c1cc(-c2ccccc2)[nH]c2c1CCCC2`: 19.1% (inactive). The result for `COc1cc(NCCCCN=C(N)NC(N)=NC(C)C)c2ncccc2c1` reads 55.9% (inactive); that for `C=C(C)[C@@H]1CC[C@]2(C(=O)N3CCN(C)CC3)CC[C@]3(C)[C@H](CC[C@@H]4[C@@]5(C)CCC(=O)C(C)(C)[C@@H]5CC[C@]43C)[C@@H]12`, 60.1% (inactive); that for `C=CC1=C(C)C2=NC1=CC1=NC(=CC3=C(C)C4=C(O)C(C(=O)O)C(=C5NC(=C2)C(C)C5CCC(=O)O)C4=N3)C(CC)=C1C` (stereo not drawn), 89.4% (inactive). As to `COc1ccc(/C=C/c2nc3ccccc3nc2/C=C/c2ccc(OC)cc2)cc1`, the growth was 105% (inactive).

As for `Cc1cc(N2CCCCCC2)nc(NC2CCCC(Nc3ccnc4cc(Cl)ccc34)C2)n1` (stereo not drawn), the growth was -71.3% (active). The same measure for `Nc1ccc(C2c3ccccc3Oc3ccccc32)cc1`: 115% (inactive). Take `CC1(C)OCC(COC(c2ccccc2)(c2ccccc2)c2ccccc2)O1` (stereo not drawn): the growth is 99.9% (inactive).

As to `O=[N+]([O-])c1cc2c(ccc3occc32)o1`, the growth is 5.05% (active). The same measure for `CCOC(=O)c1cc(C(=O)c2ccc(OC)c(OC)c2)n2ccc(/C=C/c3cc[n+](CC(=O)c4ccc(OC)c(OC)c4)cc3)cc12`: 88.6% (inactive).
